Rtt109 HAT inh: inhibitors of Candida albicans Rtt109/Vps75 histone acetyltransferase. Q5AAJ8. purified Rtt109/Vps75, ThioGlo CoA-SH fluorescence, 4 h. inhibition, % at 34.9 µM. 330,000 tested, 0.16% active;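 active = inhibition of at least 50% in every replicate; inconclusive = best replicate reaches 50% inhibition but some replicates fall short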
Rce1 inh: inhibitors of yeast Ras-converting enzyme; AID 2563; Q03530; 290,000 tested, 0.27% active; calls only; yeast membranes, quenched prenylated peptide cleavage fluorescence;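 active = fall in fluorescence gain of 50% or more versus controls, with final raw signal at or below 3038400; inconclusive = same 50% fall but final raw signal above 3038400; inactive = fall in fluorescence gain under 50%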;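 note: plate controls were neutral control wells for no effect and wells lacking membranes for full effect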
ALR inh: human ALR oxidase inhibition via reduced H2O2; 290,000 tested, 3.8% active; purified ALR, DTT oxidation, H2O2 HRP-luminol luminescence; inhibition, % (test concentration not listed);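 active = mean replicate inhibition above about 79%, with every replicate also reaching it, limit read from the data; inconclusive = only one of the two criteria met; inactive = mean below limit and not every replicate reaching it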
Target sequence (P55789 whole entry, looked up): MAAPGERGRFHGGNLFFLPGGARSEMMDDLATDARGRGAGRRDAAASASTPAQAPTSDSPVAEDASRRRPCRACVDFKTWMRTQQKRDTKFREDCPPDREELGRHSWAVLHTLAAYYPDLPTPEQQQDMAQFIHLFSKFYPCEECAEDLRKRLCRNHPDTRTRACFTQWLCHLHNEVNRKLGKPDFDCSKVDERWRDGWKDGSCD
GRK2 inh: inhibitors of human GRK2 displacing RNA aptamer; bead flow cytometry, FAM-aptamer displacement from GRK2; P25098; 330,000 tested, 0.59% active; inhibition of aptamer binding, % at 10 µM;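 active = inhibition of aptamer binding above 40%, roughly 3 SD of noise, on plates passing a quality check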;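 note: median bead fluorescence of bound FAM aptamer so fluorescent compounds give negative values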
HDAC3 inhib: inhibitors of human histone deacetylase 3; inhibition, % at 8.3 µM; 320,000 tested, 0.15% active; O15379; recombinant HDAC3, fluorogenic peptide/trypsin coupled, fluorescence; in the data active = inhibition above about 26%, passing the limit was not always enough; inconclusive = no clear call, values can overlap the other calls
Target sequence (O15379 whole entry, looked up): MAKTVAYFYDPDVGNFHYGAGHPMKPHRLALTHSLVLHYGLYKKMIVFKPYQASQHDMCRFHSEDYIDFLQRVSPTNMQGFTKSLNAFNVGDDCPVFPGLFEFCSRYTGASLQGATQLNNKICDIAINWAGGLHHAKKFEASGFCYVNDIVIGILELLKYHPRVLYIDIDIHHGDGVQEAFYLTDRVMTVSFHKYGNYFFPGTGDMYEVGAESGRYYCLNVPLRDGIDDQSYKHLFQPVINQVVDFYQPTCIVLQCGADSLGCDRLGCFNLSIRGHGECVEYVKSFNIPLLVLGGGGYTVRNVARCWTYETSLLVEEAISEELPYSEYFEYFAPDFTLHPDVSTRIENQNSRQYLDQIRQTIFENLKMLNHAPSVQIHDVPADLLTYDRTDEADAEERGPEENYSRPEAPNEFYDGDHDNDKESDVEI
Efflux pump mplx: antifungal efflux pump inhibition, Nile Red retention; inhibition, % at 10 µM; S. cerevisiae Candida pump triplex; 330,000 tested, 0.44% active; AID 485275;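 active = plate passing quality check with inhibition over a set limit, or well fluorescence over plate mean plus 4 SD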;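 note: Nile Red retained in pooled yeast measured as flow cytometry median fluorescence; 0% = buffer negative control and 100% = Enniatin B positive control; higher means more Nile Red kept so more efflux inhibition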
Numbers without * were called inactive; i = inactive; ? = inconclusive; / = no result given; + = active, no number. This is a sample that favours compounds with a hit; in the whole collection about 4.5% have one here.

SMILES | Rtt109 HAT inh | Rce1 inh | ALR inh | GRK2 inh | HDAC3 inhib | Efflux pump mplx
Cn1cc(Cl)c(-c2n[nH]c(=S)n2-c2ccc(F)cc2)n1 | -1 | i | 88* | 2 | 6 | 0
CC(NC(=O)c1cccc(S(=O)(=O)N2CCN(Cc3ccccc3)CC2)c1)c1ccc(Br)cc1 (centres undefined) | 2 | i | -1 | 2 | 9 | 0
COc1ccc(CNCc2c(O)c(Cl)cc3c(C)c(C)c(=O)oc23)c(OC)c1 | 1 | i | 7 | 0 | -237 | 0
COc1cnc(-c2ccccn2)nc1Oc1cccc(Cl)c1 | -14 | i | 95* | 2 | -7 | 0
CCC(NC(=O)NCc1ccccc1)(C(F)(F)F)C(F)(F)F | 6 | i | 0 | 0 | -1 | 0
Cc1nc(C)n(C(Oc2ccc(Cl)cc2Cl)C(=O)C(C)(C)C)n1 (centres undefined) | 6 | i | 10 | 0 | -2 | 0
COc1ccc(C(=O)N2CCCC(Nc3ccc(F)cc3)C2)cc1F (centres undefined) | 5 | i | 65 | 0 | -5 | 0
CC1Cc2cc(-c3csc(N)n3)ccc2O1 (centres undefined) | 2 | i | / | 0 | 5 | 0
COc1cc(/C=C2\SC(=S)N(NC(=O)c3cccc(O)c3)C2=O)ccc1O | 7 | i | 95* | 5 | 6 | 0
O=C(O)c1ccc2c(c1)C(=O)N(CCc1c[nH]c3ccccc13)C2=O | 0 | i | -9 | 3 | 4 | 0
CCOc1ccccc1C(=O)N/N=C/c1coc2ccc(Cl)cc2c1=O | 1 | i | ? | 0 | 32* | 0
Oc1ccc(NC(=S)Nc2ccccc2)cc1 | ? | i | 99* | 0 | -9 | 0
CN(C(=O)Cn1cccc1C1=NC(c2ccccc2)CO1)c1ccccc1 (centres undefined) | 6 | / | / | 0 | 0 | 0
O=C(Nc1ccccc1-c1nc2ccccc2[nH]1)c1ccc(N2C(=O)CCC2=O)cc1 | 2 | + | 4 | 2 | 0 | 0
CCn1c(SCC(=O)Nc2cc(OC)c(OC)c(OC)c2)nnc1-c1cccs1 | 63* | / | 0 | 2 | / | 0
Cc1ccc2c(c1)c1c(n2CC(O)CN2CCC(C)CC2)CCCC1 (centres undefined) | 2 | i | 93* | 0 | 3 | 0
CCC(CC)Nc1ccc(C(CC(N)=O)NC(=O)Cc2cccc3ccccc23)cc1[N+](=O)[O-] (centres undefined) | -7 | i | 0 | 2 | 2 | 0
CCOC(=O)c1c(Cc2ccccc2)c[nH]c1C | -7 | i | 95* | 0 | 3 | 0
Cc1ccc(OCC(=O)Sc2ccc(C)cc2)cc1 | 6 | i | 100* | 0 | 0 | 0
COC(=O)c1ccc(CSc2n[nH]c(=S)s2)o1 | -6 | i | 92* | 0 | 4 | 0
CC(=O)N1CCN(CC(=O)Nc2cc(S(=O)(=O)N3CCOCC3)ccc2C)CC1 | -5 | i | / | 1 | -2 | 0
O=C(CN1C2=NCCN2c2ccccc21)C12CC3CC(CC(C3)C1)C2 | 1 | i | 98* | 0 | 3 | 0
COc1cc(/C=N/Nc2nc3ccccc3[nH]2)ccc1O | 0 | i | 100* | 14 | 6 | 0
CCC(=O)NNC(=S)NC(=O)c1ccc(C)cc1 | 8 | i | 99* | 0 | 4 | 0
COc1ccc(CCNC(=O)COc2ncnc3ccccc23)cc1OC | -2 | i | -1 | 0 | 2 | 0
SMILES | Rtt109 HAT inh | Rce1 inh | ALR inh | GRK2 inh | HDAC3 inhib | Efflux pump mplx
O=C(Nc1ccc(Cl)cc1)c1cccs1 | 10 | i | / | 1 | 9 | 0
COc1ccc(/C=N/NC(=O)c2ccccc2O)cc1Cn1cc(Cl)cn1 | -4 | i | 80* | 0 | 0 | 0
C#CCOCCOCCOCCNc1nc(N2CCN(C(=O)CCCCCCCCCCNC(=O)[C@H](CCCCN)n3cc(CCCC(=O)O)nn3)CC2)nc(N2CCN(C(=O)CCCCCCCCCCNC(=O)[C@H](CCCN=C(N)N)n3cc(C[C@@H](C)CC)nn3)CC2)n1 | ? | i | -9 | 0 | 20 | 0
CCOC(=O)c1ccc(S(=O)(=O)Nc2cc(C(=O)O)ccc2Cl)cc1 | 3 | i | 99* | 1 | 8 | 0
COCCNCc1cc(C)n(-c2cc(S(=O)(=O)N3CCOCC3)ccc2N2CCCC2)c1C | 4 | / | / | / | / | /
N#Cc1c(-c2ccccc2)nc(SCC(=O)Nc2ccccc2)[nH]c1=O | 8 | / | 98* | 0 | 6 | 0
CCc1sc(C(=O)Nc2ncccc2C)cc1C | -1 | i | -2 | 2 | 5 | 0
O=C(N/N=C/c1ccccc1O)c1cccc(C(F)(F)F)c1 | -4 | i | -6 | 0 | 1 | 0
CN1CCc2nc(SCc3ccc(C(C)(C)C)cc3)c(C#N)cc2C1 | 2 | / | ? | 0 | -3 | 0
CCCCCOCC1CC(C/C(C)=N/NC(N)=O)(C(=O)OCC)C(=O)O1 (centres undefined) | 7 | i | -6 | 0 | -9 | 0
COc1ccc(CNC(=O)CSc2ncnc3ccccc23)cc1OC | 20 | i | 89* | 0 | -6 | 0
Cc1ccc(-n2nc3cc(C)c(NC(=S)NC(=O)/C=C/c4ccco4)cc3n2)cc1 | -10 | i | 86* | 0 | 2 | 0
COc1cc2ccc(=O)oc2cc1O | i | / | 98* | 0 | -212 | 0
CCS(=O)(=O)Nc1c(C(=O)O)[nH]c2ccccc12 | -5 | + | 99* | 0 | -36 | 0
CCN(CC(=O)NCc1cccs1)CC(=O)Nc1ccccc1C | 3 | / | 0 | 0 | -3 | 1
COc1ccc(N2CCN(C(CNC(=O)c3ccc4c(c3)OCO4)c3cccnc3)CC2)cc1 (centres undefined) | 6 | i | 97* | 0 | 9 | 0
CC(=O)Nc1cccc(OCC(O)Cn2cnc3ccccc32)c1 (centres undefined) | 0 | i | 100* | 1 | -1 | 0
C=CCn1c(SCc2ccc(C(=O)O)cc2)nc2sc(C)c(C)c2c1=O | 3 | i | 99* | 0 | -8 | 0
c1ccc(CCCN2CCOCC2)cc1 | 0 | i | 2 | 2 | -5 | 0
COc1ccc(/C=N/NC(=O)c2[nH]c3ccc(Br)cc3c2-c2ccccc2)c(C(=O)O)c1OC | 4 | i | / | 4 | -2 | 0
Cc1nc(C)c(-c2csc(Nc3ccc(N)cc3)n2)s1 | -2 | / | 51 | 3 | 1 | 0
Cc1cc(-c2n[nH]c(=S)n2/N=C/c2cccc([N+](=O)[O-])c2)n[nH]1 | 4 | i | 97* | 18 | -1 | 0
Nc1nc(CN2CCN(c3ccccc3)CC2)nc(N2CCCc3ccccc32)n1 | 4 | i | 98* | 2 | 9 | 0
COc1ccc(N2CCN(C(=O)c3ccncc3)CC2)cc1 | 8 | i | 50 | 0 | 0 | 0
O=C(CCCCCNc1nc(=S)[nH]c2ccccc12)NCCc1ccc(Cl)cc1 | 8 | / | 1 | 0 | 2 | 0
Cc1nn(CCC(=O)O)c2nc(-c3cccnc3)cc(C(F)(F)F)c12 | 0 | + | -8 | 1 | -32 | 0
O=c1[nH]c(/C=C/c2ccc(Cl)cc2Cl)c([N+](=O)[O-])c(=O)[nH]1 | -7 | i | 97* | 4 | 10 | 0
COc1ccccc1NC(=O)COC(=O)C1CC2CCCC(C1)C2=O (centres undefined) | -1 | / | -5 | 0 | -1 | 0
